# A selection: hits, their analogues and other compounds. The true share with any hit is near 12%.
# JMJD2A Tudor inh: inhibitors of human JMJD2A Tudor domain; AlphaScreen JMJD2A-Tudor / H3K4me3 peptide binding; Potency, µM (top dose mostly 114 µM), without a hit: top-dose activity change, negative = inhibition, most hits filed as inhibitors; 390,000 compounds, 4.4% hits; also: % is scaled to controls: 0 for no effect and ±100 for the full control effect; nearly all actives have a fitted effect of over 50% in size
# L3MBTL1 inh: inhibitors of human L3MBTL1. Q9Y468. AlphaScreen L3MBTL1–H3K9me1 peptide binding. Potency, µM (top dose mostly 57.1 µM), for inactives: at the highest dose activity, negative = inhibition, actives largely listed as inhibitors. 230,000 compounds, 0.66% hits. AID 485360; also: % is scaled to controls: 0 for no effect and ±100 for the full control effect; nearly all actives have a fitted effect of over 60% in size
#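 AlphaScreen assay: L3MBTL1 (50 nM final) was preincubated 30 min at room temperature with biotinylated H3(1-15)K9me1 peptide (75 nM final), then 30 min with library compounds; streptavidin donor and nickel chelate acceptor beads (10 ug/mL final) added, 30 min dark.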
# G9a block: blocks human histone lysine methyltransferase G9a; Q96KQ7; 350,000 compounds, 8.8% hits; Potency, µM (titrated, usually from 102 µM), without a hit: at the highest dose activity, negative = inhibition, actives largely listed as inhibitors; G9a H3K9 monomethylation, AlphaScreen, 2 h; also: % is scaled to controls: 0 for no effect and ±100 for the full control effect; nearly all actives have a fitted effect of over 75% in size
#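 AlphaScreen read-out: biotin-H3K9 peptide (500 nM) methylation by 20 nM enzyme with 20 uM SAM, 2 h at room temperature after 15 min compound preincubation; anti-monomethyl H3K9 antibody plus donor/acceptor beads, 10 min dark.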
# Sfp PPTase inh: Sfp phosphopantetheinyl transferase inhibition. Q9F4F7. Biochemical Sfp PPTase activity, qHTS. Potency, µM, without a hit: largest response in the series, negative = inhibition, usual class: inhibitors. 310,000 compounds, 3.5% hits. AID 1490;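 also: the enzyme is Sfp with the accession as filed and its product quenches rhodamine fluorescence; 0% = enzyme reaction without inhibitor and -100% = no enzyme wells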
#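 Sfp 15 nM + cpd, 15 min RT; start w/ rhodamine-CoA 5 uM, BHQ-2-YbbR 12.5 uM (final); 50 mM Hepes pH 7.6, 10 mM MgCl2, 0.01% NP-40, 0.01% BSA; read 525/598 nm at 0 and 30 min.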
# BAZ2B inh: blocks human BAZ2B; Q9UIF8; AlphaScreen BAZ2B-H3K14Ac peptide displacement; Potency, µM (top dose mostly 114 µM), inactives show at the top dose activity change, negative = inhibition, actives largely listed as inhibitors; 360,000 compounds, 4.4% hits; AID 504333; also: % is scaled to controls: 0 for no effect and ±100 for the full control effect; nearly all actives have a fitted effect of over 60% in size
# Target sequence (Q9UIF8 whole entry, looked up): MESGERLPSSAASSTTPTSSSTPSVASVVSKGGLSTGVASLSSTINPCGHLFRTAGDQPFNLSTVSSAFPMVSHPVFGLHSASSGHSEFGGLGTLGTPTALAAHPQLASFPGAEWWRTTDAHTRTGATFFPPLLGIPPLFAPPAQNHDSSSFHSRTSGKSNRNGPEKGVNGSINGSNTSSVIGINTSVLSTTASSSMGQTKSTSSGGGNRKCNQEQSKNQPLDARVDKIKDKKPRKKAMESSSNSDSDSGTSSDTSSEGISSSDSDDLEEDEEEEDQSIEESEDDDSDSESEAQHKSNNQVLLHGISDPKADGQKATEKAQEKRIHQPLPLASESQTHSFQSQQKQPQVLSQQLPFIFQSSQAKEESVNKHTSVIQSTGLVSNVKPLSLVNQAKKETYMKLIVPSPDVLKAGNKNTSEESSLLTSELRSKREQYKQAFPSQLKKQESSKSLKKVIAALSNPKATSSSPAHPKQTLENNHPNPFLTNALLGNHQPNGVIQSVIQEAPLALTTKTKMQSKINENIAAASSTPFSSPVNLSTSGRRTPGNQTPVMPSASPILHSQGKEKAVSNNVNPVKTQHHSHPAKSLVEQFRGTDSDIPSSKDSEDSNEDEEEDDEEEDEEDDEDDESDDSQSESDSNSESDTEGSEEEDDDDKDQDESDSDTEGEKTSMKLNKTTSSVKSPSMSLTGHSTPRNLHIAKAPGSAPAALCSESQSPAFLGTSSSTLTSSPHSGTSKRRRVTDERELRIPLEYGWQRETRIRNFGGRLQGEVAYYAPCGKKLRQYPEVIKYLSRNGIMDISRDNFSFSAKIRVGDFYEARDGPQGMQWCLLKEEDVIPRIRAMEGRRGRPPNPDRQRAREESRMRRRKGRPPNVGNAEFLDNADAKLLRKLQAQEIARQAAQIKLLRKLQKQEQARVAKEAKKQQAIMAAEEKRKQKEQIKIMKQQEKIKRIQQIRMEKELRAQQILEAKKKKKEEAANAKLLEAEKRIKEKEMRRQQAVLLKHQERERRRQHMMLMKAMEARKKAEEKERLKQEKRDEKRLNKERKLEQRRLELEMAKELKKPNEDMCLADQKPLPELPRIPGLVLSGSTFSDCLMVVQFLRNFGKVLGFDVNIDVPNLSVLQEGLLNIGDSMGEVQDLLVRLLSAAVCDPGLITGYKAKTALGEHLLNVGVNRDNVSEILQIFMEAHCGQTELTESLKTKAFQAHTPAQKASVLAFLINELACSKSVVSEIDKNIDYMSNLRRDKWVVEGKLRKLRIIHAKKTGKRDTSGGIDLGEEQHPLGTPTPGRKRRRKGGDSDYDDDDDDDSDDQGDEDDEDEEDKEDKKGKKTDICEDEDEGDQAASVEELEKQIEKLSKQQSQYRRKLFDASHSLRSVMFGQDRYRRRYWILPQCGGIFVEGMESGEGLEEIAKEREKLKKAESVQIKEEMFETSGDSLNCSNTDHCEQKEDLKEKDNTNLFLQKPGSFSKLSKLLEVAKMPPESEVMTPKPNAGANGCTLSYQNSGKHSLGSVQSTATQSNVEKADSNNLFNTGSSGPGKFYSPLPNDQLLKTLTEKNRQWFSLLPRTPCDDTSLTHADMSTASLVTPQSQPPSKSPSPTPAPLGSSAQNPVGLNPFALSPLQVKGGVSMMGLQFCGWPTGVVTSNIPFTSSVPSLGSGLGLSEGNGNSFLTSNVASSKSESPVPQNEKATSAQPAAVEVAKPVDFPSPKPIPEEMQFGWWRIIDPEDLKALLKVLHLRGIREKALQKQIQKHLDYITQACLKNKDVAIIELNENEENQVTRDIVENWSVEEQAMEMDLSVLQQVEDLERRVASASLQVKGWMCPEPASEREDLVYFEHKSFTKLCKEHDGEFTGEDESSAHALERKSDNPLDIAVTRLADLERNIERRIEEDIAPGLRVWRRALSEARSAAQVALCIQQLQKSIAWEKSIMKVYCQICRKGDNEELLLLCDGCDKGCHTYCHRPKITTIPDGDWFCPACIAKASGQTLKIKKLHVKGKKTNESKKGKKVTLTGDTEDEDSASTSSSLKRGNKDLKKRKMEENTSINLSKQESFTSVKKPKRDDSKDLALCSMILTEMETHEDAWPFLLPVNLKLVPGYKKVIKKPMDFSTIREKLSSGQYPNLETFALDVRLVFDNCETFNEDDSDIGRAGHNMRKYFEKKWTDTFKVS
#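 AlphaScreen displacement: compounds (up to 110uM) incubated 30 min at room temperature with a preformed 50 nM BAZ2B/50 nM biotinylated H3K14Ac peptide complex in PBS pH 7.4 with Tween-20. Donor and acceptor beads at 10 ug/mL final added, 20 min light-protected before reading.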
# HP1b chromo inh: blocks HP1-beta chromodomain binding to methylated histone tails. P83916. AlphaScreen HP1-beta / biotin-H3K9me3 peptide binding. Potency, µM (highest dose often 114 µM), for the others: at the highest dose activity change, negative = inhibition, actives largely listed as inhibitors. 390,000 compounds, 0.56% hits; also: nearly all actives have a fitted effect of over 70% in size
#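 HP1-beta protein (50 nM final) preincubated 30 min at room temperature with biotinylated H3(1-18)K9me3 peptide (50 nM) in PBS pH 7.4, 0.01% Tween-20, then compound added for 30 min. AlphaScreen streptavidin donor/nickel chelate acceptor beads (10 ug/mL final), 30 min dark, luminescence read.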
# Numbers without * were called inactive; ? = inconclusive; · = not tested or not shown; [ ] = dose if it differs, or a comment. Calls follow the shape of the dose curve; as a rule, active = well fitted curve in the direction sought with a large enough effect; inconclusive = small, poorly fitted or top-dose-only effect, or another doubt; inactive = no such curve, though single readings can be large; an effect the other way counts as inactive or inconclusive. Potency is read from the fitted curve at half-maximal effect.
SMILES,JMJD2A Tudor inh,L3MBTL1 inh,G9a block,Sfp PPTase inh,BAZ2B inh,HP1b chromo inh
C#CCOCCOCCOCCNc1nc(N2CCN(C(=O)C([C@@H](C)O)n3cc([C@@H](N)CCCCN)nn3)CC2)nc(N2CCN(C(=O)[C@H](CC(N)=O)n3cc([C@@H](N)C(C)C)nn3)CC2)n1 (some centres undefined),?,-1%,·,·,·,18%
Cc1cccc2nc(Cn3c(=O)n(-c4ccc(Cl)cc4)c(=O)c4c5c(sc43)CCC5)cc(=O)n12,-12%,·,1%[59 µM],·,7%,18%
CCOC(=O)CCCCC(=O)c1[nH]c(=O)[nH]c1CSc1nnc2c3cc(Br)ccc3n(C)c2n1,·,?,28µM*,?,-67%,·
Oc1c(C(c2ccccc2Cl)N2CCC(O)CC2)sc2nc(-c3ccco3)nn12 (centres undefined),-17%,·,?,·,-17%,16%
O=C(NCCCN1CCN(c2ccccc2F)CC1)c1ccc2nc(N3CCCCC3)sc2c1,?,·,11µM*,·,-11%,-19%
COc1cccc(Cc2nc3ccccc3nc2SCC(=O)N2CCCc3ccccc32)c1,-10%,·,-9%[59 µM],·,15%,26%[57 µM]
O=C(Cn1c(-c2cccs2)cc2cc(F)ccc21)NCCc1ccc(Cl)cc1,-7%,·,-6%[59 µM],·,-11%,26%
CCOC(=O)c1[nH]c2ccccc2c1N=CN(C)C,-8%,·,·,·,·,11%
CCc1nnc(NC(=O)CCC(=O)NC2CCCCCC2)s1,-5%,·,5%,11%,-3%[57.1 µM],51%
O=S(=O)(Nc1c(Br)cc(Br)c2cccnc12)C1CC1,25µM*,·,·,·,·,20%
N=c1sccn1CC(=O)Nc1ccc(S(N)(=O)=O)cc1,-1%,2%,1%,7%,-3%,44%
CCC(Oc1ccccc1)C(=O)NC1CCSC1=O (centres undefined),-2%,0%,45µM*,12%,-15%,49%
CCn1c(C)c(/C=N/Nc2nc3ccccc3s2)c2ccccc21,32µM*,?,40µM*,1%,16µM*,?
CCC(CC)c1nnc(NC(=O)c2ccco2)s1,-11%,1%,45µM*,?,-19%,-19%
Cc1cc(Br)ccc1SCC(=O)OCC(=O)NC1CCCC1,-4%,-24%,?,7%,2%,52%
CCOc1cc(CNn2cn[nH]c2=S)cc(Cl)c1OCc1ccccc1F,?,0%,7.9µM*,7%,-2%,9%
CCOc1ccc(CNC(=O)CCn2c(=O)c3cccn3c3ccc(F)cc32)cc1,-15%,·,1%[59 µM],·,-12%,32%
CCOc1cc(CNc2ccc(N3CCCC3)cc2)cc(Cl)c1OC,11µM*,?,10µM*,?,13µM*,20µM*
C=CCOc1ccc2c(c1)c(=O)cc(C(=O)O)n2CC,-13%,7%,45µM*,14%,-6%,40%
C[C@@H](CCCCC(=O)Nc1ccc(C(F)(F)F)cc1)NCCc1cnc[nH]1,·,·,·,14%,·,·
O=C(N/N=C\c1ccc([N+](=O)[O-])o1)c1cncc(Br)c1,11%,·,0%,-1%,-1%,14%
O=C1C2C3C=CC(CO)(O3)C2C(=O)N1c1ccc(-c2ccccc2)cc1 (centres undefined),·,-6%,1µM*,5µM*,-27%,·
C[C@H]1Cc2c(COc3ccccc3)nc3c(c2CO1)CN(S(=O)(=O)c1ccc2c(c1)OCCN2C)CC3,·,·,·,7%,·,·
COCCN1CCC(CNCc2cn(-c3cc(C)ccc3C)nc2-c2ccccc2)C1 (centres undefined),-33%,-17%,-9%,50µM*,2%,22%
CCOc1ccc(C(O)(c2ccccc2)C(CN2CCCC2)c2ccccc2)cc1 (centres undefined),14µM*,·,-34%,-1%,-14%,8%
Cn1cccc1C(=O)N1CCC[C@@]2(CCN(c3ncccn3)C2)C1,·,·,0%[12.7 µM],27%,·,·
CN(C(=S)Nc1ccc(Oc2ccccc2)cc1)c1ccc(O)cc1,56µM*,?,1.3µM*,7.9µM*,?,18µM*

# Source: PubChem BioAssay (National Center for Advancing Translational Sciences (NCATS))
